Laboratory results taken from PubChem BioAssay (NCATS).
Inconclusive results are not listed. A call without a number means that no potency is given here. Values without a mark were called inactive. Activity calls are given as the source filed them. Unless noted, calls come from the whole dose curve; as a rule, active = well fitted curve in the direction sought with a large enough effect in the repeat runs; inconclusive = weak or mixed curves; inactive = no such curve, though single readings can be large; an effect the other way counts as inactive or inconclusive.

Legend:
[1] = A High-Content qHTS Against Drug Library for the Identification of Small Molecules that Inhibit DYT1 Early Onset Primary Dystonia-Associated Cell Pathology (AID 1645839; calls by dose curve; for % pathology change, negative = correction: series mostly up to about 46 µM)
How it was run: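 Induced EGFP-delE TorsinA cells are imaged after 48 h of compound treatment. Punctate fusion-protein distribution gives the %pathology value, while nuclei counts flag toxicity. Wild-type EGFP-hTOR1A cells define the normal pattern.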

[2] = biological target: Cytochrome P450 2D6 (Homo sapiens) (UniProt P10635); assay: Cytochrome P450 family 2 subfamily D member 6 (CYP2D6) small molecule antagonists: luciferase biochemical (cell-free) qHTS assay (AID 1645840); note: nearly all actives have a fitted effect of over 55% in size; for activity change, negative = inhibition: series mostly up to about 57 µM
Chain of Cytochrome P450 2D6 (Homo sapiens) (P10635 whole entry, looked up): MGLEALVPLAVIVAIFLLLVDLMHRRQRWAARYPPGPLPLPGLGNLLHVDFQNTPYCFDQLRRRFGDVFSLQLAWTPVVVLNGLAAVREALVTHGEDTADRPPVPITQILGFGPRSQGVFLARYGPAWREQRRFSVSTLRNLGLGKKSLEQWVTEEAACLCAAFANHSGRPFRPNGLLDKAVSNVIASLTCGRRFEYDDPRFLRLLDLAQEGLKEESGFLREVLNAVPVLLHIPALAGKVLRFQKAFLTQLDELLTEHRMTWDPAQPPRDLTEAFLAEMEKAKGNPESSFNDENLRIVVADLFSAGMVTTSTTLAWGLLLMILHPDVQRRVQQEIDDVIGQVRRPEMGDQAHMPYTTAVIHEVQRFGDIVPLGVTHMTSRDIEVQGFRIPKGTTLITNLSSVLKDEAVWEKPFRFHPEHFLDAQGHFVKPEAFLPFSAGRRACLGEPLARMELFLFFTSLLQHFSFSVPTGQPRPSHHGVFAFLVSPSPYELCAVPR
How it was run: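 P450-Glo CYP2D6 system: proluciferin substrate converted by enzyme to luciferin, read by luminescence proportional to activity. Enzyme-substrate mix with compound 10 min at room temperature, then NADPH regeneration 1 h before detection reagent.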

[3] = biological target: Cytochrome P450 2C9 (Homo sapiens) (UniProt P11712); assay: Cytochrome P450 family 2 subfamily C member 9 (CYP2C9) small molecule antagonists: luciferase biochemical (cell-free) qHTS assay (AID 1645842); note: nearly all actives have a fitted effect of over 55% in size; for activity change, negative = inhibition: series mostly up to about 57 µM
Chain of Cytochrome P450 2C9 (Homo sapiens) (P11712 whole entry, looked up): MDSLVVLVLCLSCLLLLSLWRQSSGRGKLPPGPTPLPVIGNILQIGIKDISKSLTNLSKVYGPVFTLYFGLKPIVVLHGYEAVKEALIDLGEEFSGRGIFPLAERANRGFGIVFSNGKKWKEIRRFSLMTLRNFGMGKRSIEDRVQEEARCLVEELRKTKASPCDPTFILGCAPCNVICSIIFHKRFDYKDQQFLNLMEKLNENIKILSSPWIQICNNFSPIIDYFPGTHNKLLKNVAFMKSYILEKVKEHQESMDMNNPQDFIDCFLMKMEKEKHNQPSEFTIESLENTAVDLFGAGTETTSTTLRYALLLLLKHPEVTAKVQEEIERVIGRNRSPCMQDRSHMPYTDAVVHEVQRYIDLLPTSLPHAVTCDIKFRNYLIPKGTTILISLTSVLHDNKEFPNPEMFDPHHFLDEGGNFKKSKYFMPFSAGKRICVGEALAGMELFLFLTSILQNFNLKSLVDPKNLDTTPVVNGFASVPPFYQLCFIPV
How it was run: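 P450-Glo CYP2C9 system: proluciferin substrate with enzyme in mix containing 0.4% BSA, 10 min at room temperature, then NADPH regeneration solution added and incubated 1 h at 37C. Detection reagent stopped reaction; luminescence read after 20 min as RLU.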
Potency is the fitted concentration of half-maximal effect.

Compound | Potency [1] | Potency [2] | Potency [3] | % pathology change, negative = correction [1] | activity change, negative = inhibition [2] | activity change, negative = inhibition [3]
CCOc1ccccc1OCC1CNCCO1 (stereo not drawn) | inactive | inactive | inactive | – | – | –
Nc1ccc(C(=O)OCC(O)CO)cc1 (stereo not drawn) | inactive | inactive | inactive | – | – | –
COc1c(N2C[C@@H]3CCCN[C@@H]3C2)c(F)cc2c(=O)c(C(=O)O)cn(C3CC3)c12 | inactive | inactive | inactive | – | – | –
CC(C)=CCC/C(C)=C/CC/C(C)=C/CCC(=O)OC/C=C(\C)CCC=C(C)C | inactive | inactive | inactive | – | – | –
COc1cc(C=O)ccc1O | inactive | inactive | inactive | – | – | –
CCCCCCCCCCCCCC[N+](C)(C)C | 10 µM (active) | 3.09 µM (active) | inactive | – | – | –
COC(=O)c1cc(Cl)ccc1NS(=O)(=O)C(F)(F)F | inactive | inactive | inactive | – | – | –
COC(=O)c1cc(Cl)c(NC(C)=O)cc1OC | inactive | inactive | inactive | – | – | –
O=C(CCCl)NCc1ccccc1 | inactive | inactive | inactive | – | – | –
Nc1nc(=O)n([C@@H]2O[C@H](CO)[C@@H](O)[C@@H]2F)cc1I | inactive | inactive | inactive | – | – | –
CC(=O)O[C@@H]1C(=O)O[C@@H]2[C@H]1OC(=O)[C@@H]2OC(C)=O | inactive | inactive | inactive | – | – | –
CC(C)(C)C(O)/C=C/c1ccc2c(c1)OCO2 (stereo not drawn) | inactive | 11 µM (active) | 3.09 µM (active) | – | – | –
O=C(O)C(=O)Nc1cccc(-c2nn[nH]n2)c1 | inactive | inactive | inactive | – | – | –
CC(C)C(=O)Nc1cccc(C(F)(F)F)c1 | inactive | inactive | inactive | – | – | –
Cc1ccc2c(Cl)cc(Cl)c(O)c2n1 | inactive | inactive | inactive | – | – | –
C=CCOc1cc(Cl)ccc1C(=O)NCCN(CC)CC | inactive | 0.275 µM (active) | inactive | – | – | –
CCN(CC)CC(=O)Oc1ccc(NC(C)=O)cc1 | inactive | inactive | inactive | – | – | –
C#Cc1ccc(-c2ccccc2F)cc1 | inactive | 15.1 µM (active) | 12 µM (active) | – | – | –

Compound | Potency [1] | Potency [2] | Potency [3] | % pathology change, negative = correction [1] | activity change, negative = inhibition [2] | activity change, negative = inhibition [3]
N#CSCC(=O)O | inactive | inactive | inactive | – | – | –
C1=CC2C3C=CC(C3)C2C1 (stereo not drawn) | inactive | inactive | inactive | – | – | –
CN1C(CSCC(F)(F)F)Nc2cc(Cl)c(S(N)(=O)=O)cc2S1(=O)=O (stereo not drawn) | inactive | inactive | inactive | – | – | –
CC(C)C[C@H](NC(=O)CNC(=O)[C@H](Cc1ccc(O)cc1)NC(=O)[C@H](CO)NC(=O)[C@H](Cc1c[nH]c2ccccc12)NC(=O)[C@H](Cc1cnc[nH]1)NC(=O)[C@@H]1CCC(=O)N1)C(=O)N[C@@H](CCCN=C(N)N)C(=O)N1CCC[C@H]1C(=O)NCC(N)=O (stereo in doubt) | inactive | inactive | inactive | – | – | –
CO/N=C(/C(=O)N[C@@H]1C(=O)N2C(C(=O)[O-])=C(C[n+]3ccn4ncccc43)CS[C@H]12)c1nsc(N)n1 | inactive | inactive | inactive | – | – | –
OC[C@]1(O)OC[C@@H](O)[C@H](O)[C@@H]1O | inactive | inactive | inactive | – | – | –
NCC[C@H](O)C(=O)N[C@@H]1C[C@H](N)[C@@H](O[C@H]2O[C@H](CN)[C@@H](O)[C@H](O)[C@@H]2O)[C@H](O)[C@@H]1O[C@H]1O[C@H](CO)[C@@H](O)[C@H](N)[C@@H]1O | – | – | – | -0.271% [at 0.369 µM] | 10.7% [at 0.91 µM] | 1.19% [at 0.91 µM]
CCOc1c(N2CCOCC2)cnn(C)c1=O | inactive | inactive | inactive | – | – | –
CN1C(=O)c2ccccc2C1=O | inactive | inactive | inactive | – | – | –
CC(=O)OC[C@H]1O[C@@H](OC(C)=O)[C@H](OC(C)=O)[C@@H]1OC(C)=O | inactive | inactive | inactive | – | – | –
O=C(O)CCCC[C@@H]1SC[C@@H]2NC(=O)N[C@@H]21 | inactive | inactive | inactive | – | – | –
CC(=O)Nc1ccn(C2COC(COC(=O)c3ccccc3)O2)c(=O)n1 (stereo not drawn) | inactive | inactive | inactive | – | – | –
CC(C)(C)C1CCC(CC2=C(O)c3ccccc3C(=O)C2=O)CC1 (stereo not drawn) | inactive | inactive | 3.89 µM (active) | – | – | –
CN(C)CCCOC1(Cc2ccccc2)CCCCCC1 | inactive | 2.19 µM (active) | inactive | – | – | –
Cc1coc2ccccc2c1=O | inactive | inactive | inactive | – | – | –
COC(=O)c1cc(Cl)ccc1OC | inactive | inactive | inactive | – | – | –
CCCC(=O)OCOC(=O)C1=C(C)NC(C)=C(C(=O)OC)C1c1cccc(Cl)c1Cl (stereo not drawn) | inactive | 16.2 µM (active) | 2.04 µM (active) | – | – | –
CO/N=C(\C(=O)O)c1csc(NC(=O)CCl)n1 | inactive | inactive | inactive | – | – | –
